Consider eight compounds from PubChem BioAssay (NCI).

Each structure is given as a SMILES string. The panel holds about 83,000 compounds, 20% with a hit somewhere; the sample as a whole holds those more often.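 48-hour exposure, single concentration, 96-well plates; percent growth endpoint where 0 means no net growth. Active: below 10.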 A number with no mark means an inactive call. Activity calls are given as the source filed them.

Test systems include DU-145 prostate; K-562 leukemia; MALME-3M melanoma; MDA-MB-231 breast; RXF 393 renal; SF-268 CNS; SF-295 CNS; SF-539 CNS; UACC-257 melanoma; M14 melanoma; HCT-15 colon; HT29 colon; SNB-75 CNS; SNB-19 CNS; U251 CNS; PC-3 prostate; SK-MEL-5 melanoma; UACC-62 melanoma; LOX IMVI melanoma; SK-MEL-28 melanoma.
Test in all cases: NCI-60 one-dose screen, 48 h (100 = growth as untreated, 0 = no growth, -100 = all killed)
Settings in all cases: 10 µM unless noted

With `COc1ccc(N)c(S)c1`, the growth was 102% in the test on DU-145 prostate; 97.4% with K-562 leukemia; 101% in the test with MALME-3M melanoma; 86.7% in the test on MDA-MB-231 breast; 111% in the test on RXF 393 renal; 105% with SF-268 CNS. In addition, the growth is 100% in the test on SF-295 CNS; 101% in the test with SF-539 CNS; 80.5% in the test on UACC-257 melanoma; 101% in the test with M14 melanoma; 97% in the test on HCT-15 colon; 100% in the test with HT29 colon. Also, the growth with SNB-75 CNS was 84.6%; in the test with SNB-19 CNS, 100%; in the test with U251 CNS, 93.8%; with PC-3 prostate, 73.4%; in the test on SK-MEL-5 melanoma, 91.5%; with UACC-62 melanoma, 93.5%. Also, the growth in the test with LOX IMVI melanoma is 92.3%; with SK-MEL-28 melanoma, 113%.
For `CC12CCC3C(CCC4CC(O)CCC43C)C1C/C(=C/O)C(=O)O2` (stereo not given), the growth is 108% in the test with DU-145 prostate; 102% in the test with K-562 leukemia; 134% in the test with MALME-3M melanoma; 106% with MDA-MB-231 breast; 99.8% with RXF 393 renal; 101% with SF-268 CNS. Moreover, the growth in the test with SF-295 CNS is 105%; in the test on SF-539 CNS, 113%; with UACC-257 melanoma, 92.6%; in the test on M14 melanoma it was 105%; with HCT-15 colon, 106%; in the test on HT29 colon, 102%. Moreover, the growth with SNB-75 CNS was 110%; with SNB-19 CNS it was 101%; in the test on U251 CNS, 104%; in the test on PC-3 prostate, 97.8%; with SK-MEL-5 melanoma, 92.9%; with UACC-62 melanoma it was 100%. Moreover, the growth was 101% with LOX IMVI melanoma and 112% in the test on SK-MEL-28 melanoma.
With `COc1ccc(/C=C/C(=O)c2ccc(-n3cc(CN4CCN(c5cc6c(cc5F)c(=O)c(C(=O)O)cn6C5CC5)CC4)nn3)cc2)cc1OC`, the growth in the test on DU-145 prostate was 45.8%; in the test on K-562 leukemia it was 7.81% (active); with MALME-3M melanoma, 57.5%; in the test on MDA-MB-231 breast it was 55.4%; in the test with RXF 393 renal it was 4.51% (active); in the test on SF-268 CNS it was 59.5%. Besides, the growth is 67.5% in the test with SF-295 CNS; 7.09% (active) in the test with SF-539 CNS; 62% in the test on UACC-257 melanoma; 28.2% in the test on M14 melanoma; 33.8% in the test with HCT-15 colon; 4.76% (active) in the test on HT29 colon. Also, the growth is 65.5% with SNB-75 CNS; 44.7% with SNB-19 CNS; 10.6% in the test on U251 CNS; 9.95% (active) in the test on PC-3 prostate; 50.9% in the test with SK-MEL-5 melanoma; 54.1% with UACC-62 melanoma. Besides, the growth in the test with LOX IMVI melanoma was -1.51% (active); in the test with SK-MEL-28 melanoma, 34.6%.
Turning to `CCOC(=O)n1cnc2c(Cl)ncnc21`, the growth is 106% in the test with DU-145 prostate; 106% in the test with K-562 leukemia; 113% with MALME-3M melanoma; 101% in the test on MDA-MB-231 breast; 104% in the test on RXF 393 renal; 111% in the test with SF-268 CNS. The growth in the test on SF-295 CNS was 101%; in the test with SF-539 CNS, 93.6%; in the test with UACC-257 melanoma, 86.4%; with M14 melanoma, 101%; in the test with HCT-15 colon, 112%; in the test on HT29 colon, 106%. Further, the growth in the test with SNB-75 CNS is 93.9%; in the test with SNB-19 CNS, 86.4%; with U251 CNS, 101%; in the test with PC-3 prostate, 113%; in the test with SK-MEL-5 melanoma, 95.8%; in the test with UACC-62 melanoma it was 104%. Besides, the growth in the test with LOX IMVI melanoma was 88.6%; in the test with SK-MEL-28 melanoma, 121%.
Take `O=C(Nc1cccc([N+](=O)[O-])c1)Nc1cccc([N+](=O)[O-])c1`: the growth in the test with DU-145 prostate was 42.2%; in the test with K-562 leukemia, 15.3%; in the test with MALME-3M melanoma, 66.9%; in the test with MDA-MB-231 breast, 88.1%; in the test with RXF 393 renal it was 99.4%; with SF-268 CNS it was 82.6%. Moreover, the growth is 34.6% in the test on SF-295 CNS; 74.9% in the test with SF-539 CNS; 68.1% in the test on UACC-257 melanoma; 44.6% with M14 melanoma; 24.6% with HCT-15 colon; 40.9% in the test on HT29 colon. The growth was 107% in the test with SNB-75 CNS; 52% in the test with SNB-19 CNS; 50.8% in the test on U251 CNS; 12.7% in the test on PC-3 prostate; 55% in the test on SK-MEL-5 melanoma; 29.9% in the test with UACC-62 melanoma. In addition, the growth in the test on LOX IMVI melanoma was 51.3%; with SK-MEL-28 melanoma, 60.3%.
In the case of `CC(C)[C@@H]1NC(=O)[C@]2(C)CSC(=N2)c2ccnc(c2)CNC(=O)C[C@@H](/C=C/CCS)OC1=O`, the growth with DU-145 prostate was 10.5%; with K-562 leukemia it was 6.95% (active); in the test on MALME-3M melanoma it was 14.6%; in the test with MDA-MB-231 breast, 11.5%; in the test on RXF 393 renal, -61.7% (active); in the test with SF-268 CNS, 13%. Further, the growth was -1.44% (active) with SF-295 CNS; 17.2% with SF-539 CNS; -25% (active) in the test with UACC-257 melanoma; 8.55% (active) with M14 melanoma; 52% in the test with HCT-15 colon; 2.76% (active) with HT29 colon. Moreover, the growth in the test with SNB-75 CNS was 25.8%; in the test with SNB-19 CNS, 23.6%; in the test with U251 CNS, -66.6% (active); with PC-3 prostate it was 17.7%; with SK-MEL-5 melanoma, -88.2% (active); in the test with UACC-62 melanoma, -36.7% (active). Also, the growth with LOX IMVI melanoma is -94.9% (active); in the test with SK-MEL-28 melanoma it was 16.6%.
Turning to `C#CCn1c(-c2cc(OC)c(OC)cc2Br)nc(-c2ccccc2)c1-c1ccccc1`, the growth with DU-145 prostate is 63.9%; in the test with K-562 leukemia, 15.1%; in the test with MALME-3M melanoma, 29.3%; with MDA-MB-231 breast it was 45.7%; with RXF 393 renal, 41.3%; with SF-268 CNS, 70%. The growth is 21.6% in the test with SF-295 CNS; 62.7% with SF-539 CNS; 59.2% in the test with UACC-257 melanoma; 16.1% with M14 melanoma; 29.7% in the test with HCT-15 colon; 9% (active) with HT29 colon. The growth in the test on SNB-75 CNS is 43.1%; in the test with SNB-19 CNS, 55%; in the test on U251 CNS it was 45.4%; in the test with PC-3 prostate it was 25.2%; with SK-MEL-5 melanoma, 12.4%; in the test on UACC-62 melanoma, 40%. The figures for the growth in the test with LOX IMVI melanoma and in the test on SK-MEL-28 melanoma were 34.9% and 69.8%, respectively.
For `O=C(NCCNc1nccc(-c2c(-c3cccc(O)c3)nc3sccn23)n1)Nc1cc(C(F)(F)F)cc(C(F)(F)F)c1`, the growth in the test on DU-145 prostate is 97.1%; in the test with K-562 leukemia, 72.7%; in the test with MALME-3M melanoma, 60.5%; in the test on MDA-MB-231 breast, 41.4%; in the test with RXF 393 renal, 41.4%; with SF-268 CNS, 69.4%. Further, the growth was 66.7% in the test with SF-295 CNS; 96.5% in the test with SF-539 CNS; 57% with UACC-257 melanoma; 21.4% with M14 melanoma; 79.2% in the test with HCT-15 colon; 63.1% in the test with HT29 colon. Also, the growth in the test with SNB-75 CNS was 66.1%; in the test with SNB-19 CNS, 90.8%; in the test with U251 CNS, 77%; with PC-3 prostate, 51.2%; in the test on SK-MEL-5 melanoma, 59.7%; in the test on UACC-62 melanoma it was 54.4%. Further, the results for the growth with LOX IMVI melanoma and in the test on SK-MEL-28 melanoma were 60.6% and 68.8%, respectively.
